# Measurements from PubChem BioAssay.
# Columns and labels:
# [1] = target: Tumor necrosis factor receptor superfamily member 10B (Homo sapiens) (UniProt O14763); test: viability loss of caspase-8 NB7 cells with TRAIL – with/without TRAIL, luminescence panel, confirmation (AID 651596); conditions: NB7 neuroblastoma + caspase-8, TRAIL sensitization, NB7 Caspase-8, with TRAIL, mean of runs, at 10 µM, stronger effect = higher value
# [2] = as above; conditions: NB7 neuroblastoma + caspase-8, without TRAIL, NB7 Caspase-8, without TRAIL, mean of runs, at 10 µM
# Tumor necrosis factor receptor superfamily member 10B (Homo sapiens), sequence (O14763 whole entry, looked up): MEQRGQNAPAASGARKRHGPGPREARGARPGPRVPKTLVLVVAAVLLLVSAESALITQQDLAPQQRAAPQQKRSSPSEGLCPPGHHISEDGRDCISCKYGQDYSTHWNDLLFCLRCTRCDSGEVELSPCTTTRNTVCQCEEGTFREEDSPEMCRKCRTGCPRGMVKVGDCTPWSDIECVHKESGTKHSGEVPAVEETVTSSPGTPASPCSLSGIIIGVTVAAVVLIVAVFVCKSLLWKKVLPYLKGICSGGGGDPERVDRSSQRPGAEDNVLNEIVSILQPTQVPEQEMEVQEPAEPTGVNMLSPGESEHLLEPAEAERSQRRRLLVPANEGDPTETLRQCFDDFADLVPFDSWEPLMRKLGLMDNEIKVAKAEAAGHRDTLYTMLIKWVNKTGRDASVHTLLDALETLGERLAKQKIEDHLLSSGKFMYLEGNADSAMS
smiles,measurement,setting,value
COc1ccc(C(C(=O)NC2CCCC2)N(C(=O)c2snc(-c3ccc(F)cc3)c2N)c2ccc(F)cc2)cc1 (stereo unspecified),activity,[1],50.3%
same,activity,[2],43.5%
Cc1ccc(-n2nnc(-c3nccn3C)n2)cc1,activity,[1],74.7%
same,activity,[2],77.1%
CN(C)CCCNC(=O)C[C@H]1C[C@H](C(=O)N2CCCCC2)[C@@]2(CCc3ccccc3)c3[nH]c4ccc(Cl)cc4c3CCN2C1=O,activity,[1],35.8%
same,activity,[2],82.6%
Cc1ccc(/C=N/Nc2nnc(Cl)c3ccccc23)cc1,activity,[1],82.6%
same,activity,[2],73.8%
Cc1ccc(/C(N)=N/OC(=O)c2ccc(F)cc2)cc1,activity,[1],96.3%
same,activity,[2],92.5%
COc1ccc(C(=O)c2no[n+]([O-])c2C(=O)c2ccc(OC)cc2)cc1,activity,[1],98.3%
same,activity,[2],99%
CSc1nnc(NC(=O)c2nc(S(=O)(=O)Cc3cccc(C)c3)ncc2Cl)s1,activity,[1],93%
same,activity,[2],88.3%
COc1ccc(-c2cn3cc(C)ccc3n2)cc1Br,activity,[1],82.2%
same,activity,[2],77.3%
CCCCN(C)C(=O)c1cc2cc3ccc(OC)cc3nc2s1,activity,[1],69.9%
same,activity,[2],70.3%
O=C(CCl)N=c1sccn1Cc1ccc(Cl)cc1Cl,activity,[1],99.3%
same,activity,[2],99.2%
O=C(Nc1ccc2c(c1)OCCO2)c1ccccn1,activity,[1],75.8%
same,activity,[2],69.1%
C/C(=N\NC(=O)c1ccc(Cl)cc1)c1ccccn1,activity,[1],32.2%
same,activity,[2],51%
O=c1c2c(nc3cc(-c4ccc(F)cc4)[nH]n13)CCCC2,activity,[1],71.5%
same,activity,[2],68.3%
O=C(Nc1ccc2c(c1)OCCO2)c1ccc(Cl)cc1Cl,activity,[1],72.8%
same,activity,[2],66.6%
Cc1ccnc(NC(=O)c2ccc(OCC3CCCO3)cc2)c1 (stereo unspecified),activity,[1],94.4%
same,activity,[2],93.9%
O=S1(=O)N=C(Nc2nc3c(s2)CCCC3)c2ccccc21,activity,[1],75.7%
same,activity,[2],81.4%
CN1CCc2c(sc(NC(=O)c3ccc([N+](=O)[O-])o3)c2C(N)=O)C1,activity,[1],9.5%
same,activity,[2],95.3%
O=C(Cn1ncc(Cl)c(Cl)c1=O)Nc1ccc2c(c1)OCO2,activity,[1],99.5%
same,activity,[2],99.5%
CC(C)(C)c1ccc(-c2cn(-c3ccc(Br)cc3)c3[n+]2CCCS3)cc1,activity,[1],71.9%
same,activity,[2],55.1%
COc1cc(OC)cc(C(=O)Nc2ccc3c(c2)OCCO3)c1,activity,[1],47.1%
same,activity,[2],43.8%
Clc1ccccc1-c1nnc(-c2ccc3c(c2)OCO3)o1,activity,[1],53.9%
same,activity,[2],50.7%
CN(C)c1cccc(C(=O)N/N=C/c2ccccc2F)c1,activity,[1],82.8%
same,activity,[2],73.2%
c1ccc(/N=C2\N=C(Nc3ccccn3)c3ccccc32)nc1,activity,[1],40%
same,activity,[2],48.8%
Cc1onc(-c2c(F)cccc2Cl)c1C(=O)Nc1nc2ccccc2[nH]1,activity,[1],31.9%
same,activity,[2],30.2%
Cc1ccc(CSc2nc3ccncc3[nH]2)cc1,activity,[1],98.5%
same,activity,[2],99.2%
Cc1cccc(NC(=O)c2onc3c2CCCC3)n1,activity,[1],85.6%
same,activity,[2],89.4%
O=C(N/N=C/c1ccc(-c2cccc(C(F)(F)F)c2)o1)c1cccc(F)c1,activity,[1],62.7%
same,activity,[2],50.6%
Cc1ccc(C(=O)NC2CCCCCCC2)c(Cl)c1,activity,[1],62.7%
same,activity,[2],53.6%
Cc1cc(C)n2nc(C(=O)Nc3ccc4c(c3)OCCO4)nc2n1,activity,[1],45%
same,activity,[2],47.2%
Cc1ccc2nc(NC(=S)NC(=O)c3ccco3)sc2c1,activity,[1],77.9%
same,activity,[2],62.9%
C=C1CCc2c([nH]c3ccc(OCC(C)C)cc23)C1=O,activity,[1],91.8%
same,activity,[2],99.2%
O=C(Nc1ccccc1NC(=O)c1c(F)c(F)c(F)c(F)c1F)c1c(F)c(F)c(F)c(F)c1F,activity,[1],90.2%
same,activity,[2],96.2%
O=C(CNC(=O)c1ccccc1F)N/N=C/c1cc(Br)ccc1OC(=O)/C=C/c1ccco1,activity,[1],3.4%
same,activity,[2],20.8%
CC(C)OC(=O)Nc1ccc2c(c1)N(C(=O)N1CCN(C)CC1)c1ccccc1CC2,activity,[1],86.2%
same,activity,[2],84.2%
Cc1ccc(-c2nc3cc(N)ccc3o2)c(C)c1,activity,[1],61%
same,activity,[2],49.5%
C/C(=N\NC(=O)c1ccn(C)n1)c1cccc(NC(=O)c2ccc(C)s2)c1,activity,[1],48.5%
same,activity,[2],45.5%
O=c1c2c3c(sc2nc2n1N=C(c1cccs1)CS2)CCCC3,activity,[1],74.5%
same,activity,[2],77%
O=C(Cc1ccsc1-c1ccccc1)NO,activity,[1],73.4%
same,activity,[2],72.3%
Nc1nc(N)c2cc(S(=O)(=O)c3ccc4ccccc4c3)ccc2n1,activity,[1],64.9%
same,activity,[2],72.5%
CSc1nnc(NC(=O)c2ccc3c(c2)OCO3)s1,activity,[1],76.5%
same,activity,[2],78.7%
O=C(Nc1nc2cc3c(cc2s1)OCCO3)c1ccc([N+](=O)[O-])o1,activity,[1],63.8%
same,activity,[2],84.1%
C/C(=N\NC(=O)c1cccc(O)c1)c1cccc(NC(=O)c2ccc(F)cc2)c1,activity,[1],74.5%
same,activity,[2],77.4%
O=C(Nc1nc2ccccc2[nH]1)c1ccc([N+](=O)[O-])cc1,activity,[1],53.4%
same,activity,[2],35%
CCc1nnc(NC(=O)c2nc(S(=O)(=O)Cc3cccc(C)c3)ncc2Cl)s1,activity,[1],97.6%
same,activity,[2],90.3%
Cn1c(NC(=O)c2ccc(F)cc2)nc2ccccc21,activity,[1],45.1%
same,activity,[2],57.1%
O=C(CCl)Nc1cccc(Oc2ccccc2)c1,activity,[1],97.7%
same,activity,[2],97.7%
CC(C)(C)C(=O)Nc1ccc(-c2cn3ccsc3n2)cc1,activity,[1],95.7%
same,activity,[2],95.8%
O=C(/C=C/c1ccc2c(c1)OCO2)Nc1cccnc1,activity,[1],71.1%
same,activity,[2],76.2%
COc1ccc2nc(-c3ccccn3)ccc2c1,activity,[1],82.1%
same,activity,[2],77.5%
COc1cc(SC)ccc1C(=O)NNC(=O)c1cc(C)oc1C,activity,[1],71.4%
same,activity,[2],70.8%
Cc1cc(C)n(-c2nc(Nc3ccccc3C(F)(F)F)nc(-n3nc(C)cc3C)n2)n1,activity,[1],51.8%
same,activity,[2],71.9%
CCOc1cc(CNCCc2ccc(S(N)(=O)=O)cc2)ccc1OCc1ccc(Cl)cc1,activity,[1],65.4%
same,activity,[2],84.1%
Cc1ccccc1Oc1cc(-n2ncc(Cl)c(Cl)c2=O)ncn1,activity,[1],99.7%
same,activity,[2],99.5%
COc1ccc(NC(=O)c2cc3ccc(O)cc3o/c2=N\O)cc1,activity,[1],77.8%
same,activity,[2],77.1%
COC(=O)c1nc(NC(=S)NC(=O)c2cccs2)sc1C,activity,[1],53.8%
same,activity,[2],37.9%
COc1ccc(C(=O)O/N=C(\N)c2ccccn2)c(OC)c1,activity,[1],75.5%
same,activity,[2],83.2%
COc1ccccc1N1CCN(c2ccc3ccccc3n2)CC1,activity,[1],38.5%
same,activity,[2],24.1%
C=CCN1C=CC(=C/C=C(/C#N)C(=O)OCC)C=C1,activity,[1],50.2%
same,activity,[2],41.9%
CC1=C(C(=O)Nc2ccccc2)C(c2ccc(C)cc2)N=C(Nc2nc3ccccc3o2)N1 (stereo unspecified),activity,[1],41%
same,activity,[2],76%
Cc1ccc(C(=O)N/N=C\c2cccc(OC(=O)c3cccc(F)c3)c2)cn1,activity,[1],37.2%
same,activity,[2],36.8%
CCOC(=O)c1sc2nc(-c3ccccc3)ccc2c1N,activity,[1],76.1%
same,activity,[2],66.1%
O=C(N/N=C/c1cccs1)c1ccc2c(c1)OCO2,activity,[1],71.7%
same,activity,[2],66%
COC(=O)CSc1nc2cc(OC)ccc2cc1C#N,activity,[1],75.6%
same,activity,[2],70%
Cn1c(N/N=C/c2cc3ccccc3nc2Cl)nc2ccccc21,activity,[1],92.3%
same,activity,[2],94%
O=C(Nc1ccc2c(c1)OCCO2)c1ccc(Cl)cc1,activity,[1],66.3%
same,activity,[2],69.5%
Cc1ccsc1C(=O)Nc1nc2ccccc2[nH]1,activity,[1],82%
same,activity,[2],85.7%
Cc1ccnc(NC(=O)CCC2CCCCC2)c1,activity,[1],60.2%
same,activity,[2],46.5%
COc1ccc(C2c3ccc4ccccc4c3Oc3ncn(CCCN(C)C)c(=N)c32)cc1 (stereo unspecified),activity,[1],24.2%
same,activity,[2],76.8%
CC1=C(C(=O)N(C)C)CC(CC(=O)NCCN2CCOCC2)C(=O)N1CCCN1CCCC1=O (stereo unspecified),activity,[1],-0.625%
same,activity,[2],-4.97%
COC(=O)c1ccc(N/C=C/C(=O)c2ccccc2)cc1,activity,[1],61.3%
same,activity,[2],80.2%
C#Cc1ccc(NC(=O)C2(C)CCN2C(=O)CC(c2ccccc2)c2ccccc2)cc1 (stereo unspecified),activity,[1],94.4%
same,activity,[2],89%
Cc1csc(NC(=O)c2cc3c(s2)CCC3)n1,activity,[1],81.8%
same,activity,[2],86.3%
O=C(Nc1ccc(NC(=O)C2CCCCC2)cn1)c1ccco1,activity,[1],76.2%
same,activity,[2],80.6%
CN(C(=O)c1ccccc1)c1nc2ccccc2s1,activity,[1],84.3%
same,activity,[2],72.3%
CC(C)c1ccc(OCc2cccc(C(=O)N/N=C/c3cccnc3)c2)cc1,activity,[1],47.6%
same,activity,[2],45.3%
CC1=NN(c2nc(N)nc(/C(C#N)=C/c3ccc([N+](=O)[O-])o3)n2)C(C)(C)C1,activity,[1],58.1%
same,activity,[2],98.6%
O=C(NCCc1ccccc1)C(c1cccs1)N(C(=O)CCl)c1ccc(Cl)cc1 (stereo unspecified),activity,[1],99.5%
same,activity,[2],99.5%
CC1CCc2c(sc(/N=C/c3ccco3)c2C(N)=O)C1 (stereo unspecified),activity,[1],54.1%
same,activity,[2],56.5%
